TGFb inhibitor: blocks TGF-b signaling. HepG2 CAGA-GFP TGF-b/SMAD3 reporter, GFP fluorescence, 18 h; TGF-beta stimulated, 500 pg/mL final. Potency, µM (titrated, usually from 46.1 µM), hits mostly inhibitors. 410,000 tested, 1.2% active; further: nearly all actives have a fitted effect of over 65% in size
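Inhibition was scored as loss of TGF-beta-induced (500 pg/mL final, 18 hours, 37 degrees C) GFP in HEPG2 cells carrying a CAGA-GFP reporter, in DMEM with 1% FBS. Well GFP was summed per cell; Activity was normalised to unstimulated and stimulated DMSO wells, then concentration-response fitting.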
HepG2 viability: HepG2 cytotoxicity, counter-screen for TGF-b inhibitors. HepG2 CAGA-GFP viability, ATP luminescence, 18 h. Potency, µM (series often up to 46.1 µM), actives largely listed as cytotoxic. 410,000 tested, 0.76% active
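CellTiter-Glo luminescence gave cytotoxicity after 18 hours at 37 degrees C. The cells were HepG2 CAGA-GFP in 1% FBS DMEM, stimulated with 500 pg/mL TGF-beta after compound addition. %Activity was normalised to no-cell wells (complete cell-killing) and DMSO (no toxicity), and curves were fitted and classified.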
TDP1 inh: TDP1 (human) enzyme inhibition; 350,000 tested, 0.28% active; recombinant TDP1, AlphaScreen DNA substrate cleavage; Potency, µM (titrated, usually from 130 µM), most hits filed as inhibitors; Q9NUW8; further: nearly all actives have a fitted effect of over 40% in size
Target sequence (Q9NUW8 whole entry, looked up): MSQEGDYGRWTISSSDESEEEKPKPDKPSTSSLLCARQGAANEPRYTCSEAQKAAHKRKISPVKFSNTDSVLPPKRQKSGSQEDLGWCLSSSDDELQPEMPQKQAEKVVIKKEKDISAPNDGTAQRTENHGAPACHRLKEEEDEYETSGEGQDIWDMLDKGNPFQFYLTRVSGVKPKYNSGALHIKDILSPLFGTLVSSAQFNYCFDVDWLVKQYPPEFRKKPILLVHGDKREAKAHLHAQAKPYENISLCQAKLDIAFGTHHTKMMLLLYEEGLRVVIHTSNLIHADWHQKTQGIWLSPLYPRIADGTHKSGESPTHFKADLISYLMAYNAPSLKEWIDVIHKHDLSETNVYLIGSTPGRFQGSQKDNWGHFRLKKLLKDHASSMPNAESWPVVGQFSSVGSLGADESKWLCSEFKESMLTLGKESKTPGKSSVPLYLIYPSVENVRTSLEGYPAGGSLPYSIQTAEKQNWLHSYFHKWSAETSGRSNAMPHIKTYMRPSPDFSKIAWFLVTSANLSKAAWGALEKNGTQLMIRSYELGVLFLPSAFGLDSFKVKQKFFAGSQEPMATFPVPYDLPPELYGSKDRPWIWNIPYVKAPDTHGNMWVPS
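Here, a 5' biotin and 3' phosphotyrosine-FITC DNA oligonucleotide reports Tdp1 activity: intact substrate bridges AlphaScreen beads, while cleavage leaves a 3' phosphate and drops signal. All incubations at room temperature.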
DT40 TDP1 no CPT: qHTS for Inhibitors of human tyrosyl-DNA phosphodiesterase 1 (TDP1): qHTS in cells in absence of CPT; Potency, µM (highest dose often 46.2 µM), most hits filed as inhibitors; DT40 Tdp1-/- hTDP1 cells, no CPT, ATP luminescence, 48 h; 420,000 tested, 15% active; AID 686978, 2013; further: nearly all actives have a fitted effect of over 55% in size
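Chicken DT40 Tdp1-/- cells complemented with human TDP1, screened without camptothecin (DMSO vehicle only), 400 cells/well. Compounds pin-transferred, cells incubated at 37 °C for at least 48 hr. Growth read as ATP-dependent luminescence (CellTiter-Glo, 30 min at RT).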
DT40 TDP1 CPT: DT40-hTDP1 cell growth loss with CPT; chicken DT40 Tdp1-/-;hTDP1 cells + 20 nM CPT, ATP luminescence, 48 h; Potency, µM (top dose mostly 46.2 µM), usual class: inhibitors; 420,000 tested, 12% active; further: nearly all actives have a fitted effect of over 55% in size
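Chicken DT40 Tdp1-/- cells complemented with human TDP1, 400 cells/well, exposed to compounds plus 20 nM camptothecin for at least 48 h at 37 C; viability read as ATP content by CellTiter-Glo luminescence.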
IL1B secr inh: inflammasome signaling inhibition, IL-1 beta readout; activity change, % at 57.5 µM; 360,000 tested, 4.7% active; THP-1 LPS/ATP IL-1B secretion, AlphaLISA, 16 h; active compounds read low; in the data active means activity change below about -50%; inconclusive means mostly about -30% to -49%
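THP-1 cells pretreated 1 hr with compounds (up to 57.5 uM final), then stimulated with LPS (250 ng/mL final) plus ATP (1.25 mM final); secreted IL-1B measured by AlphaLISA after 16 hr, decreased signal indicating inhibition.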
Hits are given with their value; i = inactive; ? = inconclusive; nt = no result shown; ! = not confirmed by another sample; [ ] = remark or other dose. Rows were chosen to be rich in hits. Some 19% of all compounds tested hit in one or more screens of this group. Unless noted, the call rests on the fitted dose curve; in most records, active means well fitted curve in the direction sought with a large enough effect; inconclusive means small, poorly fitted or top-dose-only effect, or another doubt; inactive means no such curve, though single readings can be large; an effect the other way counts as inactive or inconclusive.

SMILES | TGFb inhibitor | HepG2 viability | TDP1 inh | DT40 TDP1 no CPT | DT40 TDP1 CPT | IL1B secr inh
Clc1ccc(-n2cnc3c(Cl)ncnc32)cc1Cl | i | i | nt | 6.51µM | 4.61µM | ?
CC(C)C[C@@H](CSc1ccc(Br)cc1)N1CCN(CC(C)C)CCC1=O | i | i | i | 16.4µM | 23.1µM | ?
CCOc1ccccc1C(=O)N(C)CC(=O)Nc1ccc(OC)cc1 | i | i | nt | i | i | i
COc1ccccc1-c1cc(C2CC2)nc(N)c1C#N | i | i | i | i | i | i
CCOC(=O)c1sc2ccc(S(=O)(=O)N3CC(C)CC(C)C3)cc2c1N (configuration not stated) | i | i | i | 13µM | ? | i
Cc1noc(C)c1-c1cc(NC2CC2)ncn1 | nt | nt | 40µM | 8.2µM | 12µM | nt
CCN1CCCC1CNC(=O)C1CCN(Cc2nc(-c3cccc(Br)c3)oc2C)CC1 (configuration not stated) | i | i | i | 2.9µM | 5.8µM | -83
Cc1cccc(C(=O)OCC(=O)N(CC(C)C)c2c(N)n(Cc3ccccc3)c(=O)[nH]c2=O)c1C | i | i | i | ? | ? | i
O=C(Nc1ccc(Oc2cccnc2)cc1)c1ccc([N+](=O)[O-])cc1 | i | i | i | ? | i | ?
Cc1noc(C)c1-c1cc(Nc2ccc(F)cc2)ncn1 | nt | nt | i | i | i | nt
CN1CCC(=O)N([C@H](CN=[N+]=[N-])Cc2ccccc2)CC1 | i | i | nt | i | ? | i
Cc1cc(=O)c2ccccc2n1Cc1ccccc1 | ? | i | i | 16µM | ? | -50
COc1cc2c(cc1OC)CN(C(=O)C1CCCN1S(=O)(=O)c1ccc(F)cc1)CC2 (configuration not stated) | i | i | nt | i | i | i
N#CCOC(=O)c1cc(S(=O)(=O)N2CCCCC2)ccc1N1CCOCC1 | i | i | i | i | i | i
Cc1ccc(C)c(OCCCN2CCc3ccccc3C2)c1 | i | i | i | ? | 11.6µM | i
Cc1ccc(Cc2c(-c3cccc(Cl)c3)nc3ccc(Cl)cn23)cc1 | ? | i | nt | ? | ? | i
Cc1ccc(CN2C(=O)C(O)(c3c(C)[nH]c4ccccc34)c3ccccc32)cc1 (configuration not stated) | ? | i | i | 4.61µM | 6.51µM | nt
CN(C)CCCOc1ccc(C(C)(C)c2ccccc2)cc1 | i | i | i | 18µM | ? | ?
CCCCC1=CC2=C(c3ccco3)C(=O)C(C)(OC(=O)c3ccc(OC)cc3)C(=O)C2=CN1Cc1ccc2c(c1)OCO2 (configuration not stated) | i | i | i[12.3 µM] | 13µM | 9.2µM | ?
CC(=O)N1Cc2ccccc2CC1C(=O)NCc1ccccc1F (configuration not stated) | i | i | ? | i | i | i
COc1cccc(CNC(=O)CCCn2nc(C)c3c(C)n(-c4ccc(C)cc4)nc3c2=O)c1OC | i | i | i | ? | 10.3µM | i
C=C(C)C(O)/C=C/c1ccc(C)cc1 (configuration not stated) | nt | nt | i[21 µM] | nt | nt | nt
Cc1cccc(-n2ncc3c(Nc4ccc(C)c(Cl)c4)ncnc32)c1 | i | i | i | 18.4µM | 18.4µM | nt
COc1ccccc1N(O)C1CC(=O)N(c2ccc(Br)cc2)C1=O (configuration not stated) | i | i | i | ? | 18.4µM | i
CC1=NN(c2ccccc2)C(=O)/C1=C\c1cn(-c2ccccc2)nc1C | i | i | i | i | ? | i
Cc1ccc2c(CC(=O)OCc3cc(=O)n4c(n3)sc3ccccc34)coc2c1 | i | i | 25µM | i | i | i
